Data on 39 compounds can be found in PubChem BioAssay (NCATS).

The structures appear in SMILES notation. Results filed as inconclusive are left out. Values without a mark were called inactive. Activity calls are given as the source filed them. The call rests on the fitted dose curve; in most records, active means well fitted curve in the direction sought with a large enough effect; inconclusive means small, poorly fitted or top-dose-only effect, or another doubt; inactive means no such curve, though single readings can be large; an effect the other way counts as inactive or inconclusive.
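Further: cells exposed to compound for 40 hours.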

One experiment in a line: Cell Viability - NIH 3T3 (AID 541).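 Further: plate controls were DMSO alone for no effect and tamoxifen positive control for full effect; nearly all actives have a fitted effect of over 25% in size.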 The conditions noted are these: NIH 3T3 cell viability, qHTS; activity change, negative = cytotoxicity: at 92.2 µM (top of the series). The method in brief: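 In this cytotoxicity screen, acute toxicity is scored as an ATP drop measured by CellTiter-Glo in NIH 3T3 fibroblasts following a 40 hr, 37 °C incubation with compound.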
In general terms: In qHTS, concentration-response curves come from the screen itself.
As for `Oc1cccc(Cl)c1Cl`, the “activity change, negative = cytotoxicity” value was -8.71%.
For `CCC/C=N/O`, the “activity change, negative = cytotoxicity” value was 5.42%.
On to `Nc1cccc2ccccc12`, for which the “activity change, negative = cytotoxicity” value was -17.2%.
On the same count and under the same terms, to `Cc1cnc[nH]1` belongs -12.2%; to `CN(C)N=O`, -5.89%.
With `COc1c(C(C)(C)C)cc([N+](=O)[O-])c(C)c1[N+](=O)[O-]`, the “activity change, negative = cytotoxicity” value was -4.23%.
Take `C=C(Cl)CCl`: the “activity change, negative = cytotoxicity” value is -4.37%.
The same measure, in the same setting: to `ClCCOCOCCCl` belongs -0.878%.
Regarding `CC12CC1(C)C(=O)N(c1cc(Cl)cc(Cl)c1)C2=O` (stereo not drawn), the “activity change, negative = cytotoxicity” value is -7.54%.
On the same count and under the same terms, the result for `CC(C)(Cl)[N+](=O)[O-]` reads 12.2%; that for `Cl/C=C/Cl`, -20%.
Turning to `CCCCOCC1CO1` (stereo not drawn), the “activity change, negative = cytotoxicity” value is -12.9%.
Same read-out and setting: the result for `O=C(O)c1cccc(Cl)c1` reads -0.399%; that for `C1CC2OC2CC1C1CO1` (stereo not drawn), -13.4%; that for `Brc1cccc(-c2ccccc2)c1`, -5.61%.
Still for that read-out and setting: the result for `Oc1c(Cl)cccc1Cl` reads 4.17%; that for `ClCCOCCCl`, -9.86%; that for `CCNCC`, -6.57%.
On to `CC(C)C#N`, for which the “activity change, negative = cytotoxicity” value was -7.44%.
For `Cl/C=C\Cl`, the “activity change, negative = cytotoxicity” value is 0.835%.
For the compound `c1ccc2c(c1)CCNC2`, the “activity change, negative = cytotoxicity” value was -13%.
Still for that read-out and setting: to `CCBr` belongs -11.6%.
For the compound `O=[N+]([O-])c1ccc(Cl)c(Cl)c1Cl`, the activity change, negative = cytotoxicity was -117% (active).
Still for that read-out and setting: the result for `N#CCCC#N` reads -11.6%; that for `Cc1ccccc1[N+](=O)[O-]`, -15.5%; that for `OCCBr`, -14.3%.
Still for that read-out and setting: the result for `C=CC(=O)OCCN(C)C` reads 9.2%; that for `CC(C)(C)C(O)(CCc1ccc(Cl)cc1)Cn1cncn1` (stereo not drawn), -22.7%; that for `N#CCCCCC#N`, -10.6%.
Same read-out and setting: the result for `CN=C=O` reads -12.8%; that for `c1ccc(C2CO2)cc1` (stereo not drawn), -24%.
`CCCCCC[N+](=O)[O-]`: the “activity change, negative = cytotoxicity” value was 5%.
The same measure, in the same setting: to `OCC(Cl)CCl` (stereo not drawn) belongs -3.07%; to `COc1ccc(C=O)cc1`, -2.82%.
On the same count and under the same terms, to `Nc1ccc(Cl)c(Cl)c1` belongs -13.4%; to `CC(=O)[O-].CC(=O)[O-].CC(=O)[O-].[Cr+3]`, 3.09%.
Regarding `CC(=O)CCC(C)=O`, the “activity change, negative = cytotoxicity” value is -20.4%.
For `C=CC(=O)OCC(CC)CCCC` (stereo not drawn), the “activity change, negative = cytotoxicity” value was -0.744%.
As to `CC(C#N)CCC#N` (stereo not drawn), the “activity change, negative = cytotoxicity” value was -7.92%.

Another experiment can be described thus: Cell Viability - HUV-EC-C (AID 542). Further: on the % scale 0 is the no-effect control and ±100 the full control effect; nearly all actives have a fitted effect of over 35% in size. The conditions noted are these: HUV-EC-C endothelial cell viability, qHTS; series mostly up to 92.2 µM; activity change, negative = cytotoxicity: at the top concentration. In short, it runs like this: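 Concentration-dependent ATP loss in HUV-EC-C cells is the measure. Exposure lasts 40 hr at 37 °C; luminescence follows CellTiter-Glo addition, and Hill fits give AC50.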
`Oc1cccc(Cl)c1Cl`: the “activity change, negative = cytotoxicity” value is -6.15%.
For `CCC/C=N/O`, the “activity change, negative = cytotoxicity” value was 13.9%.
As for `Nc1cccc2ccccc12`, the “activity change, negative = cytotoxicity” value is -8.41%.
Same read-out and setting: the result for `Cc1cnc[nH]1` reads -8.15%; that for `CN(C)N=O`, 11%.
Consider `COc1c(C(C)(C)C)cc([N+](=O)[O-])c(C)c1[N+](=O)[O-]`, for which the “activity change, negative = cytotoxicity” value was 9.06%.
On the same count and under the same terms, to `C=C(Cl)CCl` belongs 19.8%.
Turning to `ClCCOCOCCCl`, the “activity change, negative = cytotoxicity” value is -2.35%.
Turning to `CC12CC1(C)C(=O)N(c1cc(Cl)cc(Cl)c1)C2=O` (stereo not drawn), the “activity change, negative = cytotoxicity” value is 4.61%.
On the same count and under the same terms, to `CC(C)(Cl)[N+](=O)[O-]` belongs 0.74%; to `Cl/C=C/Cl`, 3.22%; to `CCCCOCC1CO1` (stereo not drawn), 11.7%.
Regarding `O=C(O)c1cccc(Cl)c1`, the “activity change, negative = cytotoxicity” value is 23.3%.
Turning to `C1CC2OC2CC1C1CO1` (stereo not drawn), the “activity change, negative = cytotoxicity” value was 0.143%.
In the case of `Brc1cccc(-c2ccccc2)c1`, the “activity change, negative = cytotoxicity” value is 6.5%.
Still for that read-out and setting: to `Oc1c(Cl)cccc1Cl` belongs -4.31%.
The same measure, in the same setting: the result for `ClCCOCCCl` reads -2.48%.
The same measure, in the same setting: to `CCNCC` belongs 9.18%; to `CC(C)C#N`, 7.56%.
Turning to `Cl/C=C\Cl`, the “activity change, negative = cytotoxicity” value was -3.46%.
On the same count and under the same terms, to `c1ccc2c(c1)CCNC2` belongs -6.12%; to `CCBr`, 9.67%; to `O=[N+]([O-])c1ccc(Cl)c(Cl)c1Cl`, -6.65%.
Regarding `N#CCCC#N`, the “activity change, negative = cytotoxicity” value is 9.85%.
Still for that read-out and setting: to `Cc1ccccc1[N+](=O)[O-]` belongs -2.36%; to `OCCBr`, 0.674%.
Take `C=CC(=O)OCCN(C)C`: the “activity change, negative = cytotoxicity” value was 7.5%.
Same read-out and setting: to `CC(C)(C)C(O)(CCc1ccc(Cl)cc1)Cn1cncn1` (stereo not drawn) belongs -8.18%; to `N#CCCCCC#N`, -2.01%.
Regarding `CN=C=O`, the “activity change, negative = cytotoxicity” value was 11.8%.
`c1ccc(C2CO2)cc1` (stereo not drawn): the “activity change, negative = cytotoxicity” value was 3.24%.
Same read-out and setting: the result for `CCCCCC[N+](=O)[O-]` reads 19.1%; that for `OCC(Cl)CCl` (stereo not drawn), -2.18%.
Same read-out and setting: to `COc1ccc(C=O)cc1` belongs -1.1%; to `Nc1ccc(Cl)c(Cl)c1`, 12.5%.
The same measure, in the same setting: the result for `CC(=O)[O-].CC(=O)[O-].CC(=O)[O-].[Cr+3]` reads 8.83%.
For the compound `CC(=O)CCC(C)=O`, the “activity change, negative = cytotoxicity” value was -3.12%.
Same read-out and setting: the result for `C=CC(=O)OCC(CC)CCCC` (stereo not drawn) reads 5.74%.
`CC(C#N)CCC#N` (stereo not drawn): the “activity change, negative = cytotoxicity” value is -0.864%.
